# According to PubChem BioAssay (NCATS):
# “And” between values parts separate entries of the source, which are not always exact repeats. Equal values may be shown once. Inconclusive results are not listed. Where a call stands in place of a potency, no number is given. More than one record can exist for a structure, and the calls need not agree. A number with no mark means an inactive call. The source made the active and inactive calls. The call rests on the fitted dose curve; in most records, active means well fitted inhibition curve with a large enough effect; inconclusive means small, poorly fitted or top-dose-only effect; inactive means flat fitted curve, though single readings scatter. Peptide text beside a SMILES is read from it.
# Columns and labels:
# W2 = assay: qHTS profiling for inhibitors of Plasmodium falciparum proliferation (AID 504749); conditions: P. falciparum in erythrocytes, SYBR Green DNA, 72 h; series mostly up to 28.7 µM
# Procedure, shortened: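 Each compound contacts P. falciparum-infected red blood cells for 72 h at 37 C; lysis buffer (Tris, EDTA, saponin, Triton X, SYBR Green I) is added and fluorescence measured next morning; values normalized to controls.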
# CRL-7250 = normal cell line; assay: Cytotoxic Profiling of Annotated Libraries Using Quantitative High-Throughput Screening (AID 1296008); conditions: Five cell lines viability, CellTiter-Glo ATP luminescence, 48-72 h; max response: active compounds read low
# Procedure, shortened: (§1)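 Cells exposed to compounds for 48 or 72 hr at 37 degrees Celsius. Viability read as ATP-coupled luminescence with CellTiter-Glo after 10 min at room temperature.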
# HEK293 = assay: as above; conditions: Five cell lines viability, CellTiter-Glo ATP luminescence, 48-72 h; max response: active compounds read low
# Procedure, shortened: as §1
# HaCat [1] = assay: as above; conditions: Five cell lines viability, CellTiter-Glo ATP luminescence, 48-72 h; max response: active compounds read low
# Procedure, shortened: as §1
# KB-3-1 = assay: as above; conditions: Five cell lines viability, CellTiter-Glo ATP luminescence, 48-72 h; max response: active compounds read low
# Procedure, shortened: as §1
# NIH3T3 = assay: as above; conditions: Five cell lines viability, CellTiter-Glo ATP luminescence, 48-72 h; max response: active compounds read low
# Procedure, shortened: as §1
# HACAT [2] = assay: qHTS assay to identify novel small-molecules to repurpose for Merkel cell carcinoma treatment (AID 1296009); conditions: MCC and control cell lines, CellTiter-Glo viability, 72 h; at 44.8 µM (top of the series) unless noted
# Procedure, shortened: (§2)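 Dose-response viability screen; 72 hr exposure at 37 degree celsius; CellTiter-Glo added, 10 min room temperature, luminescence read; RLUs scaled between no-cell and DMSO wells.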
# MCC-13 = assay: as above; conditions: MCC and control cell lines, CellTiter-Glo viability, 72 h; series mostly up to 46 µM
# Procedure, shortened: as §2
# HEK293T = assay: as above; conditions: MCC and control cell lines, CellTiter-Glo viability, 72 h; at 44.8 µM (top of the series) unless noted
# Procedure, shortened: as §2
# MCC-26 = assay: as above; conditions: MCC and control cell lines, CellTiter-Glo viability, 72 h; series mostly up to 46 µM
# Procedure, shortened: as §2
# Further: nearly all actives have a fitted effect of over 60% in size.
# Potency means the concentration at half of the fitted maximal effect.
SMILES,Potency (W2),max response (CRL-7250),outcome (CRL-7250),Potency (HEK293),outcome (HaCat [1]),max response (KB-3-1),max response (NIH3T3),outcome (NIH3T3),outcome (HACAT [2]),Potency (MCC-13),Potency (CRL-7250),max response (HEK293),outcome (HEK293),max response (HaCat [1]),outcome (HEK293T),Potency (MCC-26),outcome (KB-3-1),Potency (HaCat [1]),Potency (KB-3-1)
Cc1c(C(=O)NN2CCCCC2)nn(-c2ccc(Cl)cc2Cl)c1-c1ccc(Cl)cc1,6.75 µM (active),-1.95%,inactive,26.4 µM (active),inactive,-25.1%,0.216%,inactive,inactive,inactive,–,–,–,–,–,–,–,–,–
CC1=C(C)C(=O)C(C(CCCCCC(=O)O)c2ccccc2)=C(C)C1=O (stereo not drawn),–,0.243%,–,–,inactive,–,2.25%,inactive,inactive,inactive,5.31 µM (active),-12.9%,inactive,-5.06%,inactive,–,–,–,–
Clc1ccc(C(Cn2ccnc2)OCc2c(Cl)cccc2Cl)c(Cl)c1 (stereo not drawn),–,-2.52%,inactive,7.5 µM (active),inactive,-15.6% and -6.5% and -4.2%,-3.81% and -0.381%,inactive,inactive,inactive,–,–,–,1.49%,–,inactive,–,–,–
COc1cc(C(C)=O)ccc1OCCCN1CCC(c2noc3cc(F)ccc23)CC1,–,-1.04%,inactive,–,inactive,–,-2.71%,inactive,inactive,inactive,–,-12.6%,–,–,–,inactive,inactive,–,–
CCN(CC)C(=S)SSC(=S)N(CC)CC,–,–,inactive,59 nM (active) and 313 nM (active) and 841 nM (active),–,0.882% and 32.2%,–,–,–,2.09 µM (active) and 111 nM (active) and 944 nM (active),0.105 µM (active),–,–,–,–,1.48 µM (active) and 596 nM (active),–,11.1 µM (active),0.0833 µM (active)
Cn1c(NCCN(CCO)CCCc2ccc([N+](=O)[O-])cc2)cc(=O)n(C)c1=O,–,-8.35%,inactive,–,inactive,3.71% and -8.99%,4.21% and -8.98%,–,inactive,inactive,–,–,inactive,0.714%,inactive,inactive,–,–,–
Cc1nc(-c2ccc(OCC(C)C)c(C#N)c2)sc1C(=O)O,–,2.28%,inactive,–,inactive,3.2%,4.8%,inactive,inactive,inactive,–,-1.16% and -8.21%,–,0.712%,–,inactive,–,–,–
CN(C)c1ccc(O)c2c1C[C@H]1C[C@H]3[C@H](N(C)C)C(=O)C(C(N)=O)=C(O)[C@@]3(O)C(=O)C1=C2O,–,-30%,inactive,–,inactive,5.11% and -5.52% and -6.53%,-2.91%,inactive,inactive,inactive,–,-11.2%,–,–,–,inactive,–,–,–
CC1=C(C(=O)O)N2C(=O)[C@@H](NC(=O)[C@H](N)C3=CCC=CC3)[C@H]2SC1,–,-13.1%,inactive,–,inactive,-3.32%,–,inactive,inactive,inactive,–,-32.9%,inactive,–,inactive,–,inactive,–,–
CC(=O)Nc1ccc(O)cc1,–,-5.95%,inactive,–,inactive,23.8% and 2.6%,-5.84%,inactive,inactive,inactive,–,1.48%,inactive,-8.57%,inactive,–,–,–,–
COc1cc2nc(N3CCN(C(=O)C4CCCO4)CC3)nc(N)c2cc1OC (stereo not drawn),–,-10.4%,inactive,–,–,-10.1% and 5.78%,-4.15% and -2.16%,–,–,inactive,–,-14.3% and 0.884%,–,3.43% and -0.464%,–,inactive,–,–,–
CC1(C)CCC(C)(C)c2cc(NC(=O)c3ccc(C(=O)O)cc3)ccc21,inactive,0.132%,–,–,inactive,33.6%,-2.77%,inactive,inactive,inactive,–,2.4%,inactive,-6.69%,inactive,inactive,–,–,–
COC(=O)[C@H](Cc1ccccc1)NC(=O)[C@@H](N)CC(=O)O (H-Asp-Phe-OMe),inactive,3.9%,inactive,–,–,0.426% and 2.8% and -6.99%,-5.4% and -2.3%,–,–,inactive,–,-5.62% and -7.54%,–,0.0507% and -16.9%,–,inactive,–,–,–
Clc1ccc(C(Cn2ccnc2)OCc2ccc(Sc3ccccc3)cc2)c(Cl)c1 (stereo not drawn),–,-3.19%,inactive,26.4 µM (active),inactive,-18.4%,-3.29%,inactive,inactive,inactive,–,–,inactive,–,inactive,–,–,–,–
Cc1ccc(C)c(OCCCC(C)(C)C(=O)O)c1,inactive,-2.44%,inactive,–,inactive,–,-1.31% and 0.244%,–,inactive,inactive,–,4.9% and 0.17%,–,3.97%,–,inactive,–,–,–
Cc1cc2c(s1)Nc1ccccc1N=C2N1CCN(C)CC1,–,–,inactive,–,inactive,7.18% and 6.8%,–,inactive,inactive,inactive,–,0.773%,inactive,-13.9%,inactive,inactive,inactive,–,–
CN(C)C(=O)COC(=O)Cc1ccc(OC(=O)c2ccc(N=C(N)N)cc2)cc1,inactive,–,inactive,–,inactive,–,2.87%,inactive,inactive,inactive,–,2.71%,inactive,3.28%,inactive,inactive,–,–,–
Cc1cc2cc3c(C)cc(=O)oc3c(C)c2o1,inactive,4.53% and -2.29%,–,–,inactive,–,-1.93%,inactive,inactive,inactive,–,-0.492%,inactive,-8.67%,inactive,inactive,–,–,–
CCC1=C(C)CN(C(=O)NCCc2ccc(S(=O)(=O)NC(=O)NC3CCC(C)CC3)cc2)C1=O (stereo not drawn),inactive,0.534% and 4.01%,inactive,–,inactive,–,0.91%,inactive,inactive,inactive,–,–,inactive,–,inactive,inactive,–,–,–
CC(=O)NC[C@H]1CN(c2ccc(N3CCOCC3)c(F)c2)C(=O)O1,–,-4.05%,inactive,13.2 µM (active),inactive,-15.9% and -9.99% and -3.52%,-16% and 2.14%,–,inactive,inactive,–,–,–,-2.3%,–,inactive,–,–,–
Cc1cccc(CN2CCN(C(c3ccccc3)c3ccc(Cl)cc3)CC2)c1 (stereo not drawn),–,-2.17%,inactive,–,inactive,8.45% and -5.16%,3.98% and 1.14%,–,inactive,inactive,–,–,–,–,–,inactive,–,–,–
CCN(CCO)CCCC(C)Nc1ccnc2cc(Cl)ccc12 (stereo not drawn),inactive,-6.76% and 0.809%,inactive,–,inactive,–,-2.56%,inactive,inactive [at 4.96 µM],inactive,–,2.34%,inactive,-3.55% and -14.9%,inactive [at 4.96 µM],inactive,–,–,–
CN(c1nccc(=O)[nH]1)C1CCN(c2nc3ccccc3n2Cc2ccc(F)cc2)CC1,12 µM (active),-35.3% and -24.5%,inactive,–,inactive,1.53%,0.52% and 4.28%,inactive,inactive,inactive,–,-109% and 0.851% and -12.1%,–,0.328%,–,–,inactive,–,–
CCCS(=O)c1ccc2nc(NC(=O)OC)[nH]c2c1 (stereo not drawn),–,-27.5%,–,23.7 µM (active),–,–,-29.9%,–,–,inactive,21.1 µM (active),–,–,–,–,–,–,–,20.6 µM (active)
COC(=O)N[C@H](C(=O)N[C@@H](Cc1ccccc1)[C@@H](O)CN(Cc1ccc(-c2ccccn2)cc1)NC(=O)[C@@H](NC(=O)OC)C(C)(C)C)C(C)(C)C,–,-0.779%,–,–,inactive,5.51% and -5.77%,0.751% and -1.44%,–,inactive,inactive,–,-5.2%,inactive,-5.76%,inactive,inactive,–,–,–
CN(C)[C@@H](CCOc1cccc2ccccc12)c1ccccc1,–,-9.42%,inactive,–,inactive,–,-1.45% and -13.3%,–,inactive,inactive,–,–,–,4.48%,–,inactive,–,–,–
COc1ccc2cc([C@H](C)C(=O)O)ccc2c1,–,-17% and 0.0913% and -30.7%,–,–,inactive,11.2% and 5.36% and -1.1%,2.8% and -7.1%,inactive,inactive,inactive,–,0.939%,inactive,-13.6%,inactive,inactive,–,–,–
